# Most compounds without a hit are left out; they make up all but 0.45% or so of the library.
# GAA glycogen mod: inhibitors or activators of human alpha-glucosidase glycogen cleavage; hit rate 0.38% among 300,000; recombinant GAA, glycogen substrate, Amplex Red glucose oxidase fluorescence; Potency, µM (doses to about 76.4 µM), inactives show at the top dose activity change, negative = inhibition, most hits filed as inhibitors;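 also: potency is read from the fitted curve at half-maximal effect; 0% = full enzyme reaction and -100% = no-enzyme basal signal; the screen sought inhibitors and activators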
#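 Recombinant human enzyme (4 nM); glycogen substrate; 37 C, 40 min, pH 5.0. Readout: coupled glucose oxidase/Amplex Red fluorescence.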
# aGlu spleen mod: inhibitors or activators of human alpha-glucosidase in spleen homogenate | AID 2112 | hit rate 0.006% among 240,000 | Potency, µM (top dose mostly 79.9 µM), for inactives: top-dose activity change, negative = inhibition, hits mostly inhibitors | human spleen homogenate, 4-MU-alpha-glucoside fluorescence | P10253;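 also: potency is read from the fitted curve at half-maximal effect; 0% = enzyme with vehicle and -100% = no enzyme basal signal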
#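 Compounds were titrated against alpha-glucosidase in spleen homogenate at pH 5.0, with 1 mM 4-methylumbelliferyl substrate for 40 min at 37 C. Reactions were quenched with pH 10 NaOH/glycine and fluorescence measured.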
# Menin MLL FP FL: inhibitors of human menin-MLL interaction, wild-type MLL peptide | FP activity change, % at 61.4 µM | AID 1766 | Fluorescence polarization, fluorescein-MLL peptide displacement from menin | 290,000 tested, under 10 active; active = well fitted curve in the direction sought with a large enough effect in the polarisation, not every such curve was filed as active; inconclusive = small, poorly fitted or top-dose-only effect, or effect the other way, or a change in a side signal; inactive = no such curve, though single readings can be large or run the other way; the % refers to the polarisation; also: % of control where 0% means no effect
# Menin MLL FP TR: inhibitors of human menin-MLL interaction, mutant MLL peptide | hit rate 0.23% among 270,000 | Potency, µM (highest dose often 61.6 µM), for inactives: at the highest dose FP activity change, negative = inhibition, actives largely listed as inhibitors | Menin + Texas Red MLL mutant peptide, fluorescence polarization; active = well fitted inhibition curve with a large enough effect in the polarisation, with a control signal flat, not every such curve was filed as active; inconclusive = small, poorly fitted or top-dose-only effect, or effect the other way, or a change in a side signal; inactive = no such curve, though single readings can be large or run the other way; the % refers to the polarisation; also: potency is read from the fitted curve at half-maximal effect; % of control where 0% means no effect
# CXXC DNA block: MLL CXXC-DNA interaction inhibition | Q03164 | MLL-CXXC / FITC-HOXA9 DNA fluorescence polarization | Potency, µM (highest dose often 115 µM), inactives show at the top dose activity change, negative = inhibition, most hits filed as inhibitors | hit rate 0.037% among 290,000 | AID 2662; active = well fitted inhibition curve with a large enough effect in the polarisation, with a control signal flat, not every such curve was filed as active; inconclusive = small, poorly fitted or top-dose-only effect, or effect the other way, or a change in a side signal; inactive = no such curve, though single readings can be large or run the other way; the % refers to the polarisation; also: potency is read from the fitted curve at half-maximal effect
#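 Purified MLL-CXXC (added from a 7 uM solution) was preincubated 5 min at ambient with pinned compounds in 50 mM Tris-HCl pH 7.5, 50 mM NaCl, 1 mM DTT, 0.05% BSA. Fluorescein-labeled HOX-A9 DNA (50 nM solution) followed, 30 min, then polarization read.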
# GAA inhib: blocks human lysosomal alpha-glucosidase; P10253; purified human GAA, 4-MU-alpha-glucoside fluorescence; Potency, µM (titrated, usually from 76.9 µM), for inactives: at the highest dose activity change, negative = inhibition, hits mostly inhibitors; hit rate 0.005% among 200,000;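 also: potency is read from the fitted curve at half-maximal effect; plate controls were uninhibited enzyme wells for no effect and no-enzyme background for full effect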
#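 Activity normalized between no-enzyme (basal) and enzyme-only wells. Conditions: 4 nM human enzyme, 400 uM fluorogenic substrate, citrate/phosphate pH 5.0 with Tween-20, 20 min room temperature, compounds up to 77 uM.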
# MLL CXXC Fl: MLL CXXC-DNA interaction inhibition, fluorescein FP; shares compounds with CXXC DNA block; MLL CXXC-DNA binding, fluorescein FP; Potency, µM (titrated, usually from 345 µM), without a hit: at the highest dose activity change, negative = inhibition, usual class: inhibitors; hit rate 70% among 200; also: potency is read from the fitted curve at half-maximal effect; nearly all actives have a fitted effect of over 80% in size
# MLL CXXC TxRed: MLL CXXC-DNA interaction inhibition, Texas Red FP; shares compounds with CXXC DNA block; MLL CXXC-DNA binding, Texas Red fluorescence polarization; Potency, µM (doses to about 345 µM), for the others: top-dose activity change, negative = inhibition, actives largely listed as inhibitors; hit rate 40% among 200; also: potency is read from the fitted curve at half-maximal effect; % is scaled to controls: 0 for no effect and ±100 for the full control effect; nearly all actives have a fitted effect of over 75% in size
# MLL CXXC HTRF: MLL CXXC-DNA interaction inhibition, HTRF readout; Potency, µM (titrated, usually from 172 µM), inactives show top-dose activity change, negative = inhibition, hits mostly inhibitors; MLL CXXC-DNA binding, HTRF, biochemical; hit rate 30% among 210; shares compounds with CXXC DNA block; also: % is scaled to controls: 0 for no effect and ±100 for the full control effect; nearly all actives have a fitted effect of over 80% in size
# Starred values were filed as active, the others as inactive; i = inactive; ? = inconclusive; . = no result given; [ ] = dose if it differs, or a comment. Unless noted, calls follow the shape of the dose curve; as a rule, active = well fitted curve in the direction sought with a large enough effect; inconclusive = small, poorly fitted or top-dose-only effect, or another doubt; inactive = no such curve, though single readings can be large; an effect the other way counts as inactive or inconclusive.
SMILES,GAA glycogen mod,aGlu spleen mod,Menin MLL FP FL,Menin MLL FP TR,CXXC DNA block,GAA inhib,MLL CXXC Fl,MLL CXXC TxRed,MLL CXXC HTRF
O=C(CSc1nc2ccc(Nc3nc(N4CCOCC4)nc(N4CCOCC4)n3)cc2s1)Nc1ccccc1F,3%[76.3 µM],.,.,.,4%,.,.,.,.
NC(=O)CN1C(=O)C(=O)N(Cc2cccc(Cl)c2)C1=O,-7%,.,2,3%,?,.,66%,-9%,-3%
O=C(CN1C(=O)C(=O)N(Cc2ccccc2)C1=O)Nc1cc(Cl)cc(Cl)c1,1%,5%,-1,.,2%,.,.,.,.
COc1ccc(NS(=O)(=O)c2ccc(Cl)s2)cn1,0%,5%,?,.,?,.,126µM*,2%,0%
[O-][N+](=Nc1ccccc1)c1ccccc1,.,3%,2,6%,-7%,.,.,.,.
O=C1OC(c2ccc(Cl)cc2)/C(=C(/O)c2ccccc2)C1=O (stereo not given),1%,-10%,-2,34%,?,-4%,5%,126µM*,30%
COc1ccc2cc(Br)ccc2c1CC(=O)NCC1CCCO1 (stereo not given),-8%,-7%,1,3%,32µM*,6%,-1%,30%,29%
Cc1ccc(Cn2c(C)c3cnn(CC(=O)N4CCN(c5cc(C)ccc5C)CC4)c(=O)c3c2C)cc1,2%[76.3 µM],.,.,.,.,.,.,.,.
CCN1c2ccccc2NC2C1C(C(C)=O)C(=O)N2c1ccc(Cl)cc1 (stereo not given),25µM*,-21%,?,-22%,-1%,-4%,.,.,.
CCc1ccccc1NC(=O)c1sc(-n2nc(C)c(Cc3ccc4c(c3)OCO4)c2C)nc1C,4%[76.3 µM],.,.,.,.,.,.,.,.
COc1ccc(N2Nc3n[nH]c(N)c3N2)cc1,25µM*,?,0,?,1%,-11%,.,.,.
CC(C)C[C@H](NC(=O)[C@H](Cc1ccccc1)NC(=O)[C@H](Cc1ccccc1)NC(=O)[C@@H](N)CO)C(=O)N[C@@H](CCCN=C(N)N)C(=O)N[C@@H](CC(N)=O)C(=O)O,.,0%,-8,-1%,.,.,.,.,.
C(=N\Nc1ccc2ccccc2n1)/c1ccc2c(c1)OCCO2,-29%,-1%,0,?,29%,?,.,.,.
CN(C)c1ncc2nc(-c3ccc(Cl)cc3)c(=O)n(CCC#N)c2n1,.,-6%,?,1%,.,.,.,.,.
CCN(CC)CCNC(=O)c1cc2c(-c3ccc(Cl)cc3)nn(C)c2s1,15%,-6%,-1,-20%,-16%,-3%,.,.,.
COc1ccccc1N1CCN(/N=C/c2cc(OC)c(O)c(OC)c2)CC1,?,-3%,9,-20%,-10%,-12%,.,.,.
Cc1cccc2nc(-c3ccco3)c(Nc3ccc4c(c3)OCO4)n12,?,4%,3,-16%,-2%,-3%,.,.,.
Cc1ccc(NC(=O)C(CC(C)C)NS(=O)(=O)c2ccc3c(c2)oc(=O)n3C)c(C)c1 (stereo not given),17%[76.3 µM],.,.,.,.,.,.,.,.
CCCCNC(=O)CC(C(=O)N1CCc2ccccc21)n1ccnc1 (stereo not given),1%,-8%,0,6%,-9%,0%,.,.,.
Oc1ccc(/C=N/NC(=S)NCC2CCCO2)cc1 (stereo not given),32µM*,-11%,-2,1%,4%,-2%,.,.,.
NS(=O)(=O)c1ccc(NC2=CC(=O)C(=O)c3ccccc32)cc1,1%[76.3 µM],.,-5,?,?,.,?,?,108%
COc1ccc(NC(=O)C2(S(=O)(=O)c3ccc(C)cc3)CC2)c(OC)c1,-12%[76.3 µM],.,.,.,.,.,.,.,.
O=[N+]([O-])c1cc(-c2nnc(Nc3ccccc3)c3ccccc23)ccc1N1CCOCC1,12%,2%,3,1%,5%,3%,.,.,.
O=C(OCC1OC(OC(=O)c2cc(O)c(O)c(OC(=O)c3cc(O)c(O)c(O)c3)c2)[C@@H](OC(=O)c2cc(O)c(O)c(OC(=O)c3cc(O)c(O)c(O)c3)c2)C(OC(=O)c2cc(O)c(O)c(OC(=O)c3cc(O)c(O)c(O)c3)c2)C1OC(=O)c1cc(O)c(O)c(OC(=O)c2cc(O)c(O)c(O)c2)c1)c1cc(O)c(O)c(OC(=O)c2cc(O)c(O)c(O)c2)c1 (stereo not given in full),.,?,?,?,63µM*,.,3.6µM*,4.5µM*,0.39µM*
